Among the data in PubChem BioAssay (NCATS) are Potency values, retold here.

Inconclusive results are not listed. Entries that show only a call come without a potency. Active and inactive are the calls of the source. Calls follow the shape of the dose curve; as a rule, active = well fitted inhibition curve with a large enough effect; inconclusive = small, poorly fitted or top-dose-only effect; inactive = flat fitted curve, though single readings scatter.
Potency is read from the fitted curve at half-maximal effect.

Sequence of Ubiquitin carboxyl-terminal hydrolase 1 (Homo sapiens) (O94782 whole entry, looked up): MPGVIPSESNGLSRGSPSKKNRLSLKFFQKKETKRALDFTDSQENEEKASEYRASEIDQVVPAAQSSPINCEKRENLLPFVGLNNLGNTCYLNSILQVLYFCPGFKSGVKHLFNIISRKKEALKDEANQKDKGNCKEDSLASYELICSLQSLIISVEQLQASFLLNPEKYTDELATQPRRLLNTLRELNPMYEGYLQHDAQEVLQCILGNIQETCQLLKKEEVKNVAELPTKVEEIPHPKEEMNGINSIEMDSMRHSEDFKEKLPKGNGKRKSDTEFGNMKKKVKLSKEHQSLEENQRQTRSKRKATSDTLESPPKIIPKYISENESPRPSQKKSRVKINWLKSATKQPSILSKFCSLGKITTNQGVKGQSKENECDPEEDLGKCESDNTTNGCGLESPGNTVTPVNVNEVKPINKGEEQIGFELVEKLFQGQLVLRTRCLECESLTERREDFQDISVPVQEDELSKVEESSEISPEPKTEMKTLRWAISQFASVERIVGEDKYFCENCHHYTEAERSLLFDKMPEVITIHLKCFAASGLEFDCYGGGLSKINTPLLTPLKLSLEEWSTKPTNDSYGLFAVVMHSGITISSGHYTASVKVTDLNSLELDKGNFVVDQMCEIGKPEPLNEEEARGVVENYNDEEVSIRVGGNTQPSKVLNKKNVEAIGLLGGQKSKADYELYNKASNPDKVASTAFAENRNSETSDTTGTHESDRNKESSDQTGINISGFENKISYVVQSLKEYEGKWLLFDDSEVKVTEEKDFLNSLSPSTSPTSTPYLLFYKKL

The target in the assay is Ubiquitin carboxyl-terminal hydrolase 1 (Homo sapiens) (UniProt O94782). The assay can be described thus: Inhibitors of USP1/UAF1: Pilot qHTS (AID 504865). Also: nearly all actives have a fitted effect of over 35% in size. As to conditions: purified USP1/UAF1, Ub-rhodamine cleavage fluorescence; series mostly up to 114 µM. The text has this:
Deubiquitinating enzymes (DUBs) are a class of enzymes that can cleave isopeptide bond formed between the C-terminal carboxylate of ubiquitin and a lysine side-chain amino group on the target protein. Among them, ubiquitin specific proteases (USPs) constitute the largest DUB family. Human USPs are emerging as promising targets for pharmacological intervention because of their connection to a number of human diseases, including prostate, colon and breast cancer (1, 2), pediatric acute lymphoblastic leukemia (3), and familial cylindromatosis (4). The advantage of inhibiting USPs lies in the potential specificity of therapeutic intervention that can lead to better efficacy and reduce nonspecific side effects.
In a collaboration between the University of Delaware and the NIH Chemical Genomics Center, a high-throughput screen assay was developed to screen for USP1/UAF1 inhibitors. This miniaturized assay has a fluorescent read-out and is used to screen the NIH Molecular Libraries Small Molecule Repository (MLSMR) in order to identify a small molecule that inhibits USP1.
NIH Chemical Genomics Center [NCGC]
NIH Molecular Libraries Probe Centers Network [MLPCN]
Assay Submitter (PI): Zhihao Zhuang, University of Delaware
1. Priolo, C., et al. (2006) The isopeptidase USP2a protects human prostate cancer from apoptosis. Cancer Res 66, 8625-8632
2. Popov, N., et al. (2007) The ubiquitin-specific protease USP28 is required for MYC stability. Nat Cell Biol 9, 765-774
3. De Pitta, C., et al. (2005) A leukemia-enriched cDNA microarray platform identifies new transcripts with relevance to the biology of pediatric acute lymphoblastic leukemia. Haematologica 90, 890-898
4. Kovalenko, A., et al. (2003) The tumour suppressor CYLD negatively regulates NF-kappaB signalling by deubiquitination. Nature 424, 801-805
3 microliters of reagents (buffer in columns 3 and 4 as negative control and 1nM USP1/UAF1 complex in columns 1, 2, and 5-48) are dispensed into Greiner black solid bottom 1536-well assay plates. Compounds are then transferred via Kalypsys pin tool equipped with 1536-pin array (10nl slotted pins, V&P Scientific, San Diego, CA). Following an incubation step of 15 min at room temperature, 1ul of Ub-Rho substrate (150nM final concentration) is added to initiate the reaction. The plates are immediately centrifuged at 1000 rpm for 15 seconds, and subsequently transferred to a ViewLux high-throughput CCD imager (PerkinElmer) wherein kinetic measurements of fluorescence are acquired using 480 nm excitation/540 nm emission filter set (6 reads every 60 seconds, see Table 1). All reagents are diluted in an assay buffer consisting of 50mM HEPES (pH 7.8), 0.5mM EDTA, 0.1 mg/ml BSA, 1mM TCEP, and 0.01% Tween-20.
Turning to `N#C/C(=C\c1cccc(O)c1)C(=O)O`, the Potency result is “inactive”.

Turning to `C[C@H]1CC[C@@]2(NC1)O[C@@H]1C[C@H]3[C@@H]4CC[C@@H]5C[C@@H](O)CC[C@@]5(C)[C@@H]4CC[C@]3(C)[C@@H]1[C@@H]2C`, the Potency result was “inactive”.

Consider `O=c1ccc2cc(O[C@H]3OC(CO)C(O)C(O)C3O)c(O)cc2o1` (stereo not given in full), for which the Potency entry was “inactive”.

Take `CC(=O)O[C@H]1C[C@@H](O[C@@H]2[C@H](C)O[C@H](O[C@@H]3[C@H](C)O[C@H](O[C@@H]4CC[C@@]5(C)[C@@H](CC[C@]6(C)[C@]5(C)C[C@H](O)[C@]5(C)[C@@H](C7=CC(=O)OC7)CC[C@@]56O)C4)C[C@@H]3O)C[C@@H]2O)O[C@@H](C)[C@H]1O[C@H]1O[C@@H](CO)[C@@H](O)[C@@H](O)[C@@H]1O`: the Potency entry was “inactive”.

As for `O=C1CCCC2C3CC(CN12)C1CCCCN1C3` (stereo not given), the Potency entry is “inactive”.

On to `CO[C@@H](C)[C@](O)(C(=O)OCC1=CCN2CC[C@@H](O)[C@H]12)C(C)C`, for which the Potency result is “inactive”.

In the case of `COC1=CC(=O)O[C@@H](/C=C\c2ccccc2)C1`, the Potency entry was “inactive”.

As to `CN1CCC2=C[C@H](O)[C@@H]3OC(=O)c4cc5c(cc4[C@H]3[C@H]21)OCO5`, the Potency result was “inactive”.

Regarding `CC1(C)N([O-])[N+](=O)C1(C)Br` (stereo not given), the Potency entry was “inactive”.

Take `CC1C(=O)OC2O[C@]3(C)CC[C@H]4C(C)CCC1[C@]24OO3` (stereo not given in full): the Potency result is “inactive”.

With `CCCCSP(=O)(SCCCC)SCCCC`, the Potency result was “inactive”.

As for `C=C(C)[C@H]1[C@H]2OC(=O)[C@@H]1[C@]1(O)C[C@H]3O[C@]34C(=O)O[C@H]2[C@@]14C`, the Potency result was “inactive”.

As to `CCN(CC)C(=O)N[C@@H]1C[C@@H]2c3cccc4[nH]cc(c34)C[C@H]2N(C)C1`, the Potency result was “inactive”.

For the compound `Cc1c(O)c(O)cc2c1CC=C1[C@]3(C)CC[C@]4(C)CC[C@@](C)(C(=O)O)CC4[C@]3(C)CC[C@]12C` (stereo not given in full), the Potency result was “inactive”.

Regarding `CC1/C=C/C=C/CC/C=C/C=C/C=C/C=C/C(OC2OC(C)C(O)C(N)C2O)CC2O[C@](O)(CC(O)C(O)CCC(O)CC(O)CC(O)CC(=O)OC(C)C(C)C1O)CC(O)C2C(=O)O` (stereo not given in full), the Potency result was “inactive”.

Take `CC1OC(O[C@@H]2C(O)CC(O[C@@H]3C(O)C[C@@H](OC4CC[C@]5(C)[C@H](CC[C@H]6[C@@H]5CC[C@]5(C)C(C7=CC(=O)OC7)C(O)C[C@@]65O)C4)OC3C)OC2C)CC(O)C1O` (stereo not given in full): the Potency entry is “inactive”.

With `CNC(=O)Oc1ccc2c(c1)[C@@]1(C)CCN(C)C1N2C` (stereo not given in full), the Potency result was “inactive”.

As for `CO[C@H]1C=C2CCN(C)[C@@H]2[C@@H]2c3cc4c(cc3C(=O)O[C@H]21)OCO4`, the Potency entry was “inactive”.

For `CC(C)[C@@]1(NC(=O)[C@@H]2C[C@H]3c4cccc5[nH]cc(c45)C[C@@H]3N(C)C2)O[C@]2(O)[C@H]3CCCN3C(=O)[C@H](Cc3ccccc3)N2C1=O`, the Potency entry is “inactive”.

Regarding `CC(C)=CCCC1(C)C=Cc2c(O)c3c(c(CC=C(C)C)c2O1)OC12C(=CC4CC1C(C)(C)OC2(C/C=C(/C)C(=O)O)C4=O)C3=O` (stereo not given), the Potency was 20 µM (active).

With `COc1ccc2c(c1)[C@@]13CCCCC1[C@@H](C2)N(C)CC3` (stereo not given in full), the Potency entry is “inactive”.

As to `CCN1C[C@]2(C)CC[C@H](O)[C@@]34[C@@H]5CC6[C@@H](OC)C[C@@](O)([C@@H]5[C@@H]6O)[C@H](C[C@@H]23)[C@H]14`, the Potency result was “inactive”.

For the compound `CC(C)N1C(=O)c2ccccc2NS1(=O)=O`, the Potency result is “inactive”.

For `Cc1[nH]c2ccccc2c1CN(C)C`, the Potency entry is “inactive”.

Regarding `CN1C[C@H](CO)C=C2c3cccc4[nH]cc(c34)C[C@@H]21`, the Potency was 31.6 µM (active).

Turning to `COC1=CC2C3Cc4ccc(OC)c(O)c4[C@]2(CCN3C)CC1=O` (stereo not given in full), the Potency entry was “inactive”.

In the case of `C[C@H]1CC[C@@H]2[C@@H](C)C(=O)O[C@H]3O[C@@]4(C)CC[C@H]1[C@@]32OO4`, the Potency entry was “inactive”.

Take `C=C(C)C1Cc2c(ccc3c(=O)c4c(oc23)COc2cc(OC)c(OC)cc2-4)O1` (stereo not given): the Potency entry was “inactive”.

On to `Oc1ccc2c3c1OC1C(O)CC[C@]4(O)C(C2)N(CC2CCC2)CC[C@]314` (stereo not given in full), for which the Potency result is “inactive”.

Regarding `Cc1ccccc1-c1cncnc1NCCc1cnc[nH]1`, the Potency entry was “inactive”.

As for `CC(C)(O)[C@@H]1C2OC(=O)[C@@H]1[C@]1(O)C[C@H]3O[C@]34C(=O)O[C@H]2[C@]14C`, the Potency result was “inactive”.

Turning to `C[C@]12CCC(=O)C=C1CCc1ccc(O)cc12`, the Potency result was “inactive”.

With `CC(=O)OC1C[C@H](O[C@@H]2C(O)C[C@H](O[C@@H]3C(O)C[C@@H](OC4CC[C@]5(C)C(CCC6C5CC(O)[C@@]5(C)C(C7=CC(=O)OC7)CC[C@@]65O)C4)OC3C)OC2C)O[C@H](C)[C@H]1O[C@H]1OC(CO)C(O)C(O)C1O` (stereo not given in full), the Potency result is “inactive”.

For the compound `CN[C@@H](C)[C@H]1CC[C@@H](N)[C@@H](O[C@@H]2[C@@H](O)[C@@H](O[C@H]3OC[C@@](C)(O)[C@@H](NC)[C@@H]3O)[C@H](N)C[C@@H]2N)O1` (tested in a mixture with another compound), the Potency result was “inactive”.

For the compound `COC(=O)COc1cc(Cl)c(Cl)cc1Cl`, the Potency entry is “inactive”.

For `CC1(C)C(O)CC(O)[C@]2(C)C1CC(=O)[C@]1(C)C2CC[C@@]2(C)C(c3ccoc3)OC(=O)C3OC321` (stereo not given in full), the Potency entry was “inactive”.

For the compound `CCN1C[C@]2(C)CC[C@H](OC)[C@@]34[C@@H]2[C@H](OC(C)=O)[C@]2(OCO[C@@]25C[C@@H](OC)[C@@H]2C[C@@]3(O)[C@H]5[C@@H]2OC)[C@H]14`, the Potency entry is “inactive”.

Regarding `C=C1C/C(=C\C)C(=O)O[C@@H]2CCN3CC=C(COC(=O)[C@@]1(C)O)[C@H]23`, the Potency result was “inactive”.

In the case of `O=C(CC[N+](=O)[O-])OCC1OC(O)C(OC(=O)CC[N+](=O)[O-])[C@@H](OC(=O)CC[N+](=O)[O-])C1OC(=O)CC[N+](=O)[O-]` (stereo not given in full), the Potency entry was “inactive”.

As for `C[C@]12CC[C@H](O)C[C@@H]1CC[C@H]1[C@H]2CC[C@]2(C)C(=O)CC[C@@H]12`, the Potency entry was “inactive”.
